From PubChem BioAssay come the findings set out here.

Structures are written as SMILES. Activity calls are given as the source filed them.

The target of one assay is Albumin (Bos taurus) (UniProt P02769). Put plainly: compounds binding labelled BSA control protein – biochemical, small-molecule microarray, Alexa647 label, 635/667 nm fluorescence, artefact control for SMM control protein annotation, profiling panel (AID 1118).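 Also: score merges 667 nm emission intensity and signal-to-noise per printed compound spot.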 Particulars: BSA-A647 binding, fluorescence 635 nm, higher = more signal.
Sequence of Albumin (Bos taurus) (P02769 whole entry, looked up): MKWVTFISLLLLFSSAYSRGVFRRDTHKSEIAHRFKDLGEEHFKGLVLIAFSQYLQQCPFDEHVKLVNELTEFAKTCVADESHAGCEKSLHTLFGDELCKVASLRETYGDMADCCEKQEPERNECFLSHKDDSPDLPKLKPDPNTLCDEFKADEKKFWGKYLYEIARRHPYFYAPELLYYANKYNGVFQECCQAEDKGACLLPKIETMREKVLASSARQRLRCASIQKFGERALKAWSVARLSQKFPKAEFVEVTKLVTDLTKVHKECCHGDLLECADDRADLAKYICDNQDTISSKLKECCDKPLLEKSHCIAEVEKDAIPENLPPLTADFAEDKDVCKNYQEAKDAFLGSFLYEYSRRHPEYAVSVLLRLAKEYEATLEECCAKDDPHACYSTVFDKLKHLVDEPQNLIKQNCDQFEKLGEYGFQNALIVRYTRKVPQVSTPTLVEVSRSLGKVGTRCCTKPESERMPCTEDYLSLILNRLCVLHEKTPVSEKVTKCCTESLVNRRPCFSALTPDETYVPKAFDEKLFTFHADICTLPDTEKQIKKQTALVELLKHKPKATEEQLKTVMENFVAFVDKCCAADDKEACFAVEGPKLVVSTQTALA
Assay [1] is described as follows: probe aXIP binding to arrayed compounds – biochemical, NeuroSMM set, 635/667 nm fluorescence, primary screen (AID 1119).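 Also: probe is the protein aXip251-270 applied at 1 µg/mL to compound-printed slides; binding of probe to printed compounds measured as 667 nm fluorescence plus signal to noise.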 Particulars: small-molecule microarray, higher = more signal, called active from +8 up or from −8 down.
Assay [2] is described as follows: probe aNOTCH3 binding on compound microarray – biochemical, small-molecule microarray, 635/667 nm fluorescence, primary screen (AID 1120).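 Also: probe is a biotin-tagged antibody raised against NOTCH3 rather than NOTCH3 protein; score merges spot fluorescence near 667 nm with spot signal to noise.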 Particulars: higher = more signal.
A short description of assay [3]: probe aNOTCH2 binding on compound microarray – biochemical, small-molecule microarray, 635/667 nm fluorescence, primary screen (AID 1121).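 Also: score merges feature fluorescence read at 667 nm with its signal to noise.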 As to conditions: higher = more signal.
Assay [4] has as its target Carbonic anhydrase 2 (Homo sapiens) (UniProt P00918). Kind of assay: compounds binding carbonic anhydrase 2 – biochemical, small-molecule microarray, Alexa647-labelled CAII, profiling panel (AID 1122). Particulars: CAII-A647 binding fluorescence, higher = more signal.
Assay [5] in a line: COS7 lysate on small-molecule microarray, probe aHis, 635 nm (AID 1123).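 Also: z-score combines 667nm fluorescence intensity with signal-to-noise per printed compound spot.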 As to conditions: COS7 cell lysate, fluorescence, higher = more signal.
A short description of assay [6]: probe aLAP1 signal on lysate-treated microarray – cell lysate, small-molecule microarray, COS7 lysate, primary screen (AID 1124).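 Also: lysate comes from COS7 cells expressing LAP1 and is applied at 0.3 µg/mL; score merges spot fluorescence near 667 nm with signal-to-noise over triplicate slides.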 As to conditions: probe aLAP1, fluorescence, higher = more signal.
A further assay deals with Sam68 (KHDRBS1). Put plainly: compounds binding KHDRBS1 protein – biochemical, small-molecule microarray, 635 nm fluorescence, primary screen (AID 1125).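 Also: score merges 667 nm channel intensity with signal to noise over triplicate slides.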 Particulars: higher = more signal.
Assay [7] relates to Chordin-like protein 2 (CHRDL2). Kind of assay: compounds binding chordin-like 2 – biochemical, small-molecule microarray, 635 nm fluorescence, primary screen (AID 1126).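 Also: printed compound slides probed with Chrdl2 protein at 4 µg/mL for 1 h at 4 C; score merges 667 nm emission intensity with signal to noise over three replicate slides.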 Particulars: fluorescence 635 nm, higher = more signal.
The target in assay [8] is Concanavalin-A (Canavalia ensiformis) (UniProt P02866). Put plainly: compounds binding concanavalin A lectin – biochemical, small-molecule microarray, Alexa647 label, 635 nm, artefact control for SMM control protein annotation, primary screen (AID 1127).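 Also: z combines 667 nm emission intensity with signal-to-noise across three replicate slides.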 Particulars: ConA-A647 binding fluorescence, higher = more signal.
Sequence of Concanavalin-A (Canavalia ensiformis) (P02866 whole entry, looked up): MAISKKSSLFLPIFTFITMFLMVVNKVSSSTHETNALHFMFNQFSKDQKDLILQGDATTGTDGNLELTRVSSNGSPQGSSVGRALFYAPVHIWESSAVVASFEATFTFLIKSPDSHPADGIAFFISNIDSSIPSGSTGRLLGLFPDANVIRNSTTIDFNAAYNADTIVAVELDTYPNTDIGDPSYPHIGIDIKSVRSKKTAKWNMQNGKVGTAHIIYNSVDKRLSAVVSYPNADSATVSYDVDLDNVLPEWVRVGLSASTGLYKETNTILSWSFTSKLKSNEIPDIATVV
Assay [9] is described as follows: compounds binding Alexa647 anti-His antibody – biochemical, small-molecule microarray, 635 nm fluorescence, artefact control for SMM control protein annotation, primary screen (AID 1128).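 Also: score merges feature fluorescence with signal-to-noise for each printed compound spot.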 As to conditions: higher = more signal.
The subject of assay [10] is Human papillomavirus type 1a E7 protein (residues 1-88). Put plainly: HPV1a E7 small-molecule binders, primary screen, biochemical, small-molecule microarray, residues 1-88, 635 nm (AID 1129). As to conditions: small-molecule microarray binding, fluorescence 635 nm; higher = more signal.
Assay [11] addresses Focal adhesion kinase 1 (Homo sapiens) (UniProt Q05397). Put plainly: PTK2 protein binding on printed compound slides – biochemical, small-molecule microarray, 635/667 nm fluorescence, BSA, DTT, primary screen (AID 1130).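 Also: composite of spot emission at 667 nm and signal to noise over triplicate slides.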 As to conditions: 635 nm fluorescence, higher = more signal.
For assay [12], the system named is Fibrinogen (Alexa647-labelled). Put plainly: Alexa647-fibrinogen binding to printed small molecules – biochemical, small-molecule microarray, 635/667 nm fluorescence, artefact control for SMM control-protein annotation, profiling panel (AID 1131).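 Also: z-score merges 667 nm fluorescence with per-spot signal-to-noise over triplicate slides.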 As to conditions: fibrinogen-A647 binding fluorescence, higher = more signal.
Assay [13] addresses Follistatin (Homo sapiens) (UniProt P19883). Kind of assay: FST protein binding to printed compounds – biochemical, small-molecule microarray, 635/667 nm fluorescence, primary screen (AID 1132). As to conditions: 635 nm fluorescence, higher = more signal.
Assay [14] deals with Fibroblast growth factor 2 (Homo sapiens) (UniProt P09038). Kind of assay: basic fibroblast growth factor binding to printed compounds – biochemical, small-molecule microarray, 635/667 nm fluorescence, primary screen (AID 1133). Particulars: FGF2, fluorescence 635/667, higher = more signal.
Sequence of Fibroblast growth factor 2 (Homo sapiens) (P09038 whole entry, looked up): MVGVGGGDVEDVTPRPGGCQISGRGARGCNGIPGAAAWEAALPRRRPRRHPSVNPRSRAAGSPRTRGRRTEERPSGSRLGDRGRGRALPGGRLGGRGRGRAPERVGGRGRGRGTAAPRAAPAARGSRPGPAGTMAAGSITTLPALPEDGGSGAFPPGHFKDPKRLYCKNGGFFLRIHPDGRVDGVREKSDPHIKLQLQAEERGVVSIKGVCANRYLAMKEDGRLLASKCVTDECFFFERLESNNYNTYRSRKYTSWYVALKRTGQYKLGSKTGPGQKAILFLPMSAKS
Assay [15] in a line: JC-1 mitochondrial potential readout, lung cancer cells – cell-based, A549, JC-1 fluorescence, basal, 24 h, 100 nL, profiling panel (AID 1138).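 Also: A549 lung adenocarcinoma cells under basal conditions with no added stimulus; test concentration not given here.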 Particulars: higher = more signal.
The test system of another assay is Lefty1. Kind of assay: Lefty1 protein binding to printed compounds – biochemical, small-molecule microarray, 635/667 nm fluorescence, primary screen (AID 1139). Particulars: fluorescence 635/667, higher = more signal.
Assay [16] deals with wheat germ agglutinin (Triticum aestivum), Alexa647-labelled. Put plainly: Alexa647-WGA lectin binding to printed small molecules – biochemical, small-molecule microarray, 635/667 nm fluorescence, artefact control for SMM control-protein annotation, profiling panel (AID 1140).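 Also: score merges 667 nm feature emission with signal to noise over triplicate slides.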 Particulars: WGA-A647 binding, 635 nm fluorescence, higher = more signal.
Assay [17] concerns the target Luciferin 4-monooxygenase (Photinus pyralis) (UniProt P08659). Kind of assay: inhibition of purified Photinus pyralis luciferase – biochemical, luminescence, purified enzyme, 2006 set, primary screen (AID 1141).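 Also: cell-free assay with purified firefly luciferase at 100 ng per well in PBS; test concentration not given here.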 As to conditions: purified firefly luciferase, SteadyGlo luminescence, 30 min; higher = more signal, called active from +8 up or from −8 down.

Sequence of Follistatin (Homo sapiens) (P19883 whole entry, looked up): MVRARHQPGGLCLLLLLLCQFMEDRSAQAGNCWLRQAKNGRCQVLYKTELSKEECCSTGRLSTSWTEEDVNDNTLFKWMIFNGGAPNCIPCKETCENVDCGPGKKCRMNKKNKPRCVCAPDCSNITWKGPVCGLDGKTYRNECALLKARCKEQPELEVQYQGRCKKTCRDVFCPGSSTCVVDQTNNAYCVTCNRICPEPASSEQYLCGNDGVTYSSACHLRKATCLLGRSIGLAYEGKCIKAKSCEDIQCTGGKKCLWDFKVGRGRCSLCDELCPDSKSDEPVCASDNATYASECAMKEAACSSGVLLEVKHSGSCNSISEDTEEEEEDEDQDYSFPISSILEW
Sequence of Focal adhesion kinase 1 (Homo sapiens) (Q05397 whole entry, looked up): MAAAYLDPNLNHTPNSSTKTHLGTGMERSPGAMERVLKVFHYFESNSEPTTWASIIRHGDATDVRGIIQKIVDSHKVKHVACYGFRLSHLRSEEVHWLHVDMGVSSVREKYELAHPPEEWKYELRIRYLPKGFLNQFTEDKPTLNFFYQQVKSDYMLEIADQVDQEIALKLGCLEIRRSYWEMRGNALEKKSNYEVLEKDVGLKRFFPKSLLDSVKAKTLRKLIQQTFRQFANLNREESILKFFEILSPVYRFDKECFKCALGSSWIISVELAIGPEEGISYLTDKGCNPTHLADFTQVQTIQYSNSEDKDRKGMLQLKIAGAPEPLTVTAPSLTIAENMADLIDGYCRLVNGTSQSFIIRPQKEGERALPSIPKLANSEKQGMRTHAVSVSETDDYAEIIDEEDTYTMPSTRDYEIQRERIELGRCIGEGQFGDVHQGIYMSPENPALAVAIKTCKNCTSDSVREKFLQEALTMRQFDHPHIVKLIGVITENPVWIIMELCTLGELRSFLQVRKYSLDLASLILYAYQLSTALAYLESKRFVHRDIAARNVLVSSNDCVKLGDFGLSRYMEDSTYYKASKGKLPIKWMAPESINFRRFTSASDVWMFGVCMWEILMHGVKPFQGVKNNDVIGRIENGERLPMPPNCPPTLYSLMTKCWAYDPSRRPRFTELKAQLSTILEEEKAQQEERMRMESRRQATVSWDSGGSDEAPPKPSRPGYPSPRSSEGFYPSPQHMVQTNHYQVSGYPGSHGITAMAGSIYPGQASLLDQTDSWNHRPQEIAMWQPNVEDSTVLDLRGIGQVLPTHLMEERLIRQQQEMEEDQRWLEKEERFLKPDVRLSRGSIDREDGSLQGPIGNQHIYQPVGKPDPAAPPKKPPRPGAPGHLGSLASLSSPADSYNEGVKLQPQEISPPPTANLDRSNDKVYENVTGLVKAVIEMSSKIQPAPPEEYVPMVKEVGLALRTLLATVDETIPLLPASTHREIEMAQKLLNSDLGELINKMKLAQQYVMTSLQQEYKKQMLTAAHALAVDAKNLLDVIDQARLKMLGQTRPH
Sequence of Luciferin 4-monooxygenase (Photinus pyralis) (P08659 whole entry, looked up): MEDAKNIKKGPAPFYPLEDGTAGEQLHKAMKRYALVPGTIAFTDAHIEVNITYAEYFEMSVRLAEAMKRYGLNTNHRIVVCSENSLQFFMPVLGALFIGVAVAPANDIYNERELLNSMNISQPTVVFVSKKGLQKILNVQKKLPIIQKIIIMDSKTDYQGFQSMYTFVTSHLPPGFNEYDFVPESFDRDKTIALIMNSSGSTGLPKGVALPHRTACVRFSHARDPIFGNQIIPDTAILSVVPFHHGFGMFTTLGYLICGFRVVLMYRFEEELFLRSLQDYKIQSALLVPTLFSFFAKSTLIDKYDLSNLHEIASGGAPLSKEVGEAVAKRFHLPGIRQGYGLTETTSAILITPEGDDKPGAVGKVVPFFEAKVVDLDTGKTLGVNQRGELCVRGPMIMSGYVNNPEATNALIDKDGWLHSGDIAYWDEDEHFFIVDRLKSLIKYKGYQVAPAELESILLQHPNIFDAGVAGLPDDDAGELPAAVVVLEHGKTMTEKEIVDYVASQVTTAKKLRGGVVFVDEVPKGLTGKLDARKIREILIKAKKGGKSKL

With `C=CCC(OC(C)=O)[C@@H]1[C@@H](N(Cc2ccc(-c3ccccc3)cc2)C(=O)c2cccc3ccccc23)c2cc(OCCCO)ccc2N1C(=O)Cc1ccc(OC)cc1` (stereo not given in full), the composite z-score with Albumin (Bos taurus) was -0.276; in assay [2], 0.222; in [3] it was 0.0092; in [4], -0.208; in assay [5], -0.212; in assay [6] it was -0.338. Further, the composite z-score was -0.205 with Sam68 (KHDRBS1); 0.475 in assay [7]; -0.0975 in assay [8]; 0.118 in assay [9]; -0.0598 in assay [10]; -0.109 in [11]. The composite z-score in assay [12] was determined as 0.698; in assay [13] it was 0.921; in [14], 0.285; in the assay on Lefty1, 0.0844; in assay [16], 0.175. The composite Z-score in assay [1] was -0.064 (inactive). In addition, the z-score is 0.508 in [15] and 0.706 (inactive) in [17].
For `COc1ccc(C(=O)Nc2cccc(CN3C(=O)[C@@]4(O[C@@H](CC(=O)N5CCC[C@H]5CO)[C@H]([Si](C)(C)c5ccc(OC)cc5)[C@H]4C)c4ccccc43)c2)cc1`, the composite z-score with Albumin (Bos taurus) is 0.343; in [2], 0.0305; in [3], -0.11; in assay [4], 0.531; in assay [5], 1.75; in assay [6], -0.19. For the same molecule, the composite z-score came to 1.34 in the assay with Sam68 (KHDRBS1); 0.862 in assay [7]; 1.17 in assay [8]; 1.39 in [9]; 1.03 in [10]; 0.988 in assay [11]. Besides, the composite z-score in assay [12] came to 0.875; in assay [13], 1.08; in assay [14], 1.1; with Lefty1 it was 0.703; in assay [16] it was 0.7. Besides, in assay [1], the composite Z-score was -0.0697 (inactive). The z-score is 1.53 in assay [15] and -0.599 (inactive) in [17].
Turning to `COCCCNC(=O)[C@@]1(CCS(=O)(=O)c2ccccc2)COC(c2ccc(OCCCO)cc2)=N1`, the composite z-score worked out at 0.595 with Albumin (Bos taurus); 0.567 in assay [2]; 0.0551 in [3]; 0.919 in [4]; 3.36 in assay [5]; 0.706 in [6]. In addition, the composite z-score is 1.14 with Sam68 (KHDRBS1); -0.804 in assay [7]; 0.945 in assay [8]; 3.75 in [9]; 0.92 in [10]; 0.394 in [11]. Also, the composite z-score in [12] is 1.02; in assay [13], 1.31; in assay [14] it was 0.194; in the assay on Lefty1, -0.0951; in [16], 1.59. The composite Z-score in assay [1] was 0.197 (inactive). The z-score was 0.206 in [15] and -0.0482 (inactive) in [17].
Take `O=C1O[C@H](c2ccccc2)[C@H](c2ccccc2)N2[C@H]1[C@@H](C(=O)O)[C@]1(C(=O)Nc3ccc(C#CCCO)cc31)[C@H]2c1ccc(OCCO)cc1`: the composite z-score with Albumin (Bos taurus) was found to be 0.316; in assay [2], 0.0026; in assay [3], 0.015; in [4], 0.596; in assay [5] it was 2.2; in assay [6] it was 1.38. In addition, the composite z-score stood at 1.08 in the assay on Sam68 (KHDRBS1); 1.11 in [7]; 0.891 in assay [8]; 2.27 in assay [9]; 1.22 in assay [10]; 0.146 in assay [11]. The composite z-score in [12] is 0.974; in assay [13], 1.22; in assay [14], 1.16; with Lefty1 it was 0.0897; in assay [16], 1.17. Further, the composite Z-score in assay [1] is 0.0388 (inactive). The z-score was 0.747 in assay [15] and -3.11 (inactive) in assay [17].
With `C=CCNC(=O)[C@@H]1[C@H]2C(=O)O[C@H](c3ccccc3)[C@H](c3ccccc3)N2[C@H](c2ccc(OCCO)cc2)[C@@]12C(=O)Nc1ccc(C#CC3(O)CCCCCC3)cc12`, the composite z-score is 0.692 with Albumin (Bos taurus); 0.13 in assay [2]; -0.11 in assay [3]; 0.42 in assay [4]; 1.86 in assay [5]; 0.637 in assay [6]. For the same molecule, the composite z-score came to 1.3 in the assay with Sam68 (KHDRBS1); 0.253 in [7]; 1.19 in [8]; 2.64 in assay [9]; 1.18 in assay [10]; 0.245 in [11]. Moreover, the composite z-score in assay [12] stood at 0.891; in [13], 1.34; in [14], 0.755; in the assay on Lefty1 it was 0.497; in assay [16], 1.04. Further, in [1], the composite Z-score was -0.058 (inactive). The z-score in assay [15] is -1.21; in [17], -0.467 (inactive).
